Many of the other results were omitted from the sample, so hits are more common in it than they were.
VCAM1 TNFa pot – TNF alpha stimulated VCAM1 expression potentiation | activation, % at 2 µM | HUVEC TNFa-stimulated VCAM-1 immunofluorescence, high-content imaging; scaled per plate to unstimulated/TNFa-only wells | 0.19% of 93,000 active;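 active = activation above the screen mean plus 3 SD, with well images confirming the hit on visual review, cut at about 28% in these data, passing the limit was not always enough; inconclusive = activation above that limit but images do not confirm it; inactive = activation not above that limit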;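 also: signal is the number of cytoplasmic VCAM-1 stained grains per positive cell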
VCAM1 pot confirm – enhancers of VCAM1 induction in HUVEC – imaging, triplicate retest, confirmation; shares compounds with VCAM1 TNFa pot; HUVEC TNFa-stimulated VCAM-1 immunofluorescence imaging; activation, % at 2 µM; 230 tested, under 10 active;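 active = activation above 30% in triplicate retests at 2 µM, then confirmed by visual review of the well images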;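 also: scaled per plate between unstimulated and TNFa-stimulated DMSO control wells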
* hit, by the source's call; ? = inconclusive.

SMILES	VCAM1 TNFa pot	others
CC(=O)Nc1cccc(NC(=O)c2cc3ccccc3o2)c1	-6
O=C(NCc1ccco1)c1cc2c(s1)CCCCC2	22
COC(=O)c1c(NC(=S)Nc2ccccc2Cl)sc(C)c1C	7
CN(C)c1oc(-c2ccccc2Cl)nc1C#N	41*	VCAM1 pot confirm=5
Cc1ccc(S(=O)(=O)NC(C)C(=O)Nc2ccc(C(N)=O)cc2)cc1 (configuration not stated)	0
C=CCNC(=O)CC(=O)N/N=C/c1ccccc1F	0
Cc1cccc(CCNC(=O)CN(C)S(=O)(=O)c2ccc3c(c2)c(=O)n(C)c(=O)n3C)c1	-1
COc1ccccc1OCC(=O)Nc1ccc(C(N)=O)cc1	51*	VCAM1 pot confirm=-16
CCOC(=O)c1cc(-c2ccccc2)sc1NC(=S)Nc1cccc(C)n1	-4
CC(=O)N(Cc1ccccc1)c1ncc2c(n1)c(=O)c(C#N)c1ccccn12	-10
COc1ccc(C(=S)N2CCN(C)CC2)cc1Br	38*	VCAM1 pot confirm=-22
CCOC(=O)CCN(Cc1cccs1)S(=O)(=O)c1ccc(Cl)cc1	-8
O=C(CN1C(=O)c2ccccc2C1=O)Nc1ccc(-c2nc3ccccc3o2)cc1	29
COC(=O)c1c(NC(=O)Cc2ccccc2)sc(C)c1C	0
Cc1ccc(C(=O)C(OC(=O)COc2ccccc2C)c2ccccc2)cc1 (configuration not stated)	0
CNc1nc(Oc2ccc(=O)n(C)n2)nc(N2CCOCC2)n1	9
Fc1ccccc1/C=C1\CCCC2=C1Nc1nnnn1C2c1ccccc1F (configuration not stated)	-5
Cn1c(Cn2nnc3ccccc32)nnc1SCC(=O)N1CCc2ccccc21	7
CCN(CCNC(=O)C1CCCN(S(=O)(=O)CC)C1)c1ccccc1 (configuration not stated)	-8
O=C(COc1ccccc1)n1nc(-c2ccc(Cl)cc2)nc1NCc1ccco1	31
CN(C(=O)CSc1nc(-c2ccccc2)cn1N)C(c1ccccc1)c1ccccc1	-3
CCC1=NC(c2ccccc2Cl)N(O)C1(C)C (configuration not stated)	-59
CC(NC(=O)C1CCCN(C(=O)N(C)C)C1)c1ccccc1 (configuration not stated)	66*	VCAM1 pot confirm=-36
COc1cccc(-c2nnc(SCCC(=O)O)n2C)c1	7
CCOc1ccc(-c2nc(C#N)c(NC3CC3)o2)cc1	-2
SMILES	VCAM1 TNFa pot	others
CC(C)CN1C(=O)c2ccc(C(=O)Nc3nccs3)cc2C1=O	-24
COc1cccc(S(=O)(=O)N2CCN(c3ccccc3F)CC2)c1	-14
Cc1cccc(NC(=O)c2sc3nc(-c4ccccc4)cn3c2C)n1	42*	VCAM1 pot confirm=-12
CC(OC1=CC(=O)CCC1)C(=O)c1ccccc1 (configuration not stated)	4
N#CC(/C(=N/S(=O)(=O)c1cccs1)c1ccccc1)c1nc2ccccc2[nH]1 (configuration not stated)	-5
Cc1cc(C(F)(F)F)nc(NCc2cccnc2)n1	?	VCAM1 pot confirm=-17
CCCN1C(=O)SC(CC(=O)Nc2ccc(C)cc2)C1=O (configuration not stated)	32
COc1ccc(C(=O)NCC(=O)n2nc(C)cc2C)cc1OC	22
CN(CC(=O)Nc1nc2ccccc2s1)S(=O)(=O)c1ccccc1	16
CN(C(=O)c1ccc(Cl)cc1)C1=CCCCC1CCC#N (configuration not stated)	2
CCOC(=O)Cc1csc(NC(=O)c2cccnc2)n1	33
Cc1nc2ccc(F)cc2cc1C(=O)NCC1CCCO1 (configuration not stated)	-12
Cc1cccc(C2CC(c3ccc(Br)cc3)Nc3nc(N)nn32)c1 (configuration not stated)	2
CCN(CC)CC(C)OC(=O)COc1ccc(OC)cc1 (configuration not stated)	33
Cc1cccc(OCCCCCn2ccnc2)c1	-10
Cc1cc(S(=O)(=O)N(Cc2ccc(F)cc2)CC2CCCO2)ccc1-n1cnnn1 (configuration not stated)	-9
C=CCn1c(COc2ccc3c(c2)CCCC3)nnc1SCC(=O)Nc1cccc(SC)c1	3
CCCSc1ncnc2c1oc1ccccc12	2
COc1cccc(CN2CCN(c3ncccn3)CC2)c1	-9
COc1ccc(OCC(=O)Sc2ccc(C)cc2)cc1	7
Cc1ccc(N2C(=O)c3ccc(C(=O)N4CCN(c5cccc(C)c5C)CC4)cc3C2=O)cc1	-17
Cc1cccc(CCNS(=O)(=O)c2ccc3c(c2)oc(=O)n3C)c1	111*	VCAM1 pot confirm=-14
C=CCNc1nc(Nc2ccc(OC)cc2)nc(OCC)n1	-6
CSc1nc(C)cc(SCC(=O)Nc2ccccc2)n1	56*	VCAM1 pot confirm=1
Cc1cc(C)n(-c2ccc(C(=O)Oc3ccc4c(c3)OCO4)cc2)n1	23
SMILES	VCAM1 TNFa pot	others
COc1cccc(N2CCN(Cc3nc(N)nc(N4CCCc5ccccc54)n3)CC2)c1	24
Cc1cc(C)n(-c2ccc(C(=O)OCC(=O)Nc3ccc(Cl)c(S(=O)(=O)N(C)C)c3)cc2)n1	0
CC(C)c1ccc(Oc2cccc(C(=O)/C(C#N)=C/N(C)C)c2)cc1	-3
O=C(CN(Cc1ccc(F)cc1)S(=O)(=O)c1ccccc1)N1CCCCC1	-1
CC1=C(C(=O)OCc2ccccc2)C(c2ccoc2)C(C#N)=C(N)O1 (configuration not stated)	-4
COC(=O)C(C)Sc1nnc(-c2ccncc2)o1 (configuration not stated)	-19
CCn1nccc1C(=O)Nc1nccs1	?	VCAM1 pot confirm=-13
O=C(NC1CC1)c1ccc(S(=O)(=O)NCC2CCCCC2)cc1	-52
O=C(COC(=O)C1CC(=O)N(c2nc(-c3ccccc3)cs2)C1)c1ccccc1 (configuration not stated)	55*	VCAM1 pot confirm=-12
Cn1c(CCNC(=O)c2ccco2)nc2cc(NC(=O)NC3CCCCC3)ccc21	4
C=CCn1c(CCNC(=O)c2ccccc2F)nnc1SCC(=O)Nc1nc(C)cs1	-9
O=C(CCCCCN1C(=O)CCC1=O)Nc1ccc2c(c1)OCCO2	-17
CCN(CC)CC(C(=O)N(CC)CC)P(=O)(c1ccccc1)c1ccccc1 (configuration not stated)	-6
CCOC(=O)CSc1nc2ccc(C)cc2cc1C#N	-9
N#Cc1c2c(c(=S)n(-c3ccccc3)c1N)CCCC2	83*	VCAM1 pot confirm=-8
COc1cc2[nH]cc(C(=O)NCc3cccs3)c(=O)c2cc1OC	-20
CCOC(=O)c1nc2cc3n(c(C)c-2c1C)C(C)C(CC)=C3C (configuration not stated)	28
O=C(CN1C(=O)NC2(CCCCCCC2)C1=O)NCc1ccc2c(c1)OCO2	51*	VCAM1 pot confirm=-11
COC(=O)c1cccc(NC(=O)C23CC4CC(C2)CC(n2cncn2)(C4)C3)c1	-8
O=C(Nc1ccc(N2CCN(C(=O)c3ccco3)CC2)c(Cl)c1)c1cc2ccccc2o1	?	VCAM1 pot confirm=-11
CCOc1ccc(-c2nnc3sc(COc4ccc(C)cc4)nn23)cc1	40*	VCAM1 pot confirm=-17
c1ccc(-c2nnc3sc(-c4ccncc4)nn23)cc1	-7
CC(=O)NC1=NN(C(C)=O)C(c2cccs2)S1 (configuration not stated)	38
Cc1ccc(NC(=O)CCc2ccc(S(=O)(=O)N3CCOCC3)cc2)c(C)c1	4
Cc1ccc(S(=O)(=O)NC(=O)Nc2cc(C)ccc2F)cc1	2
O=C(Nc1ccc2c(c1)CCC2)c1cnccn1	6
COc1ccc(-c2nc(C#N)c(NCCCN(C)C)o2)cc1OC	-97
CCOC(=O)c1ccc(NC(=O)CSc2nnc(C3CCCCC3)n2C)cc1	11
COCCSc1ccccc1C(=O)NCC1CCCO1 (configuration not stated)	?	VCAM1 pot confirm=-17
